# This is a sample that favours compounds with a hit; in the whole collection about 3.4% have one here.
# ADAM17 inh = ADAM17 inhibition, QFRET primary screen; recombinant ADAM17, EDANS/DABCYL FRET peptide cleavage; inhibition, % at 6.95 µM; hit rate 0.83% among 370,000;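 active = inhibition above the mean of compounds lying between control limits plus 3 SD, set per campaign, cut at about 8.5% in these data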;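 also: 0% = DMSO-only wells as the low control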
# proKLK7 act = activates the human kallikrein-7 zymogen. P49862. purified proKLK7, EDANS-DABCYL substrate fluorescence; 100% is mature enzyme control, 0% vehicle. activation, % at 7 µM. hit rate 0.9% among 370,000;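 active = activation above the mean of all tested compounds plus 3 SD, computed per campaign excluding outliers beyond control limits, cut at about 13% in these data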
# CendR NRP1 mod = NRP-1/CendR interaction modulation | O14786 | FAM-RPARPAR peptide binding to NRP-1, fluorescence polarization | AID 602438 | inhibition, % at 25 µM | hit rate 0.85% among 360,000;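 active = inhibition or corrected inhibition above about 18%, plus a signal ratio from 0.5 to 1.5, limit read from the data, passing the limit was not always enough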
# ADAM10 inh = ADAM10 inhibition, QFRET primary screen. O14672. recombinant ADAM10, EDANS/DABCYL FRET peptide cleavage, 3 h. inhibition, % at 7 µM. hit rate 0.62% among 370,000. AID 720582;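 active = inhibition above a per-campaign cutoff equal to the mean of compounds falling between control-based bounds plus 3 SD, cut at about 20% in these data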;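 also: 0% = DMSO wells while the 100% control is not disclosed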
# sPLA2-III inh = Blocks human group III sPLA2 activity; QFRET BODIPY PC-A2 liposome hydrolysis, fluorescence; inhibition, % at 12.2 µM; hit rate 0.56% among 370,000;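 active = inhibition above mean plus 3 SD of compounds lying within the high and low control bounds, cut at about 19% in these data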;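 also: 0% = median of test compound wells and 100% = no enzyme DMSO wells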
# ADAM10 confirm = human ADAM10 inhibition, confirmation; shares compounds with ADAM10 inh; ADAM10 QFRET peptide cleavage, EDANS fluorescence; inhibition, % at 6.95 µM; hit rate 1% among 2,100; AID 743208;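 active = inhibition above about 20% chosen separately for each screening run, limit read from the data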;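 also: 0% = DMSO wells and 100% = marimastat wells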
# ADAM17 ctr = counter-screen for ADAM10 exosite inhibitors: inhibitors of human ADAM17; shares compounds with ADAM10 inh; ADAM17 QFRET peptide cleavage, EDANS fluorescence; inhibition, % at 6.95 µM; hit rate 0.5% among 2,100; AID 743214;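 active = mean triplicate inhibition above the solvent-only control wells' mean plus 3 SD, cut at about 12% in these data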;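 also: 0% = DMSO wells and 100% = marimastat wells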
# ADAM10 counter = ADAM10 inhibition, counter-screen for ADAM17 exosite hits. shares compounds with ADAM17 inh. recombinant ADAM10, EDANS/DABCYL FRET peptide cleavage, 3 h. inhibition, % at 6.95 µM. hit rate 47% among 2,900. AID 743256;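 active = mean inhibition over the triplicate runs exceeds the activity threshold set in the earlier primary screen, cut at about 20% in these data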;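 also: 0% = DMSO wells and 100% = marimastat wells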
# ADAM17 confirm = confirmation of inhibitors of human ADAM17. shares compounds with ADAM17 inh. recombinant ADAM17, EDANS/DABCYL QFRET peptide cleavage. inhibition, % at 6.95 µM. hit rate 65% among 2,900. AID 743257;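 active = mean inhibition across replicates above the hit cutoff set in the primary screen, cut at about 8.5% in these data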;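 also: 0% = DMSO wells and 100% = marimastat wells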
# * hit, by the source's call; i = inactive; nt = not tested or not shown.
SMILES,ADAM17 inh,proKLK7 act,CendR NRP1 mod,ADAM10 inh,sPLA2-III inh,ADAM10 confirm,ADAM17 ctr,ADAM10 counter,ADAM17 confirm
Cc1ccc(-c2cc3nc(-c4ccco4)cc(N4CCN(Cc5ccoc5)CC4)n3n2)cc1,-173,nt,nt,i,0,nt,nt,nt,nt
O=S(Cc1cc(Oc2ccccc2)nc(-c2ccccc2)n1)c1ccccc1 (stereo not given),11*,0,2,26*,-4,3,1,10,7
O=C(Nc1ccc(F)c(Cl)c1)c1cc(C2CCCN(S(=O)(=O)c3cccc4cccnc34)C2)on1 (stereo not given),12*,0,1,25*,-21,4,2,25*,13*
Cc1ccc(NC(=O)COC(=O)CCc2c(C)nc3ncnn3c2C)cc1,2,0,23,5,-5,nt,nt,nt,nt
CCN(C[C@H]1[C@@H](c2ccc(C3=CCCC3)cc2)[C@H](CO)N1C(=O)c1cccnc1)S(=O)(=O)c1ccccc1[N+](=O)[O-],1,0,nt,7,-16,nt,nt,nt,nt
Cc1c(C(=O)NCCC2=CCCCC2)oc2ccc(S(=O)(=O)N3CCC4(CC3)OCCO4)cc12,8.9*,1,0,22*,-17,6,2,16,10*
COc1cc(/C=N/O)cc(Br)c1OCc1ccc(Cl)cc1,8.9*,0,0,21*,-17,13,3,21*,11*
COc1ccc(NC(=O)CN(C)C(=O)c2cn(-c3ccccc3)nc2-c2ccc(Cl)cc2)cc1,10*,0,4,20*,-12,7,2,38*,18*
O=C1CC(=C(c2ccccc2)c2ccccc2)C(=O)N1CCCCN1CCN(c2cccc(Cl)c2)CC1,12*,0,6,32*,-32,5,1,4,8
CCCCN1CCS(=O)(=O)N(Cc2cn(Cc3ccccc3Br)nn2)C(C(=O)OC)C1 (stereo not given),-4,-1,nt,-8,5,nt,nt,nt,nt
CCCC[C@H](C(=O)N(CC)c1ccccc1)[C@@H](O)c1ccc(C(C)=O)cc1,-6,1,nt,-8,6,nt,nt,nt,nt
C=CCC[C@H](Cc1ccc(F)cc1)C(=O)OC[C@@H](Cc1c[nH]c2ccccc12)NC(=O)[C@H](CC=C)CC(=O)N(CCO)Cc1ccccc1,25*,0,8,43*,-96,11,3,61*,35*
Cc1cc(C)nc(NS(=O)(=O)c2ccc(NC(=O)c3nn(-c4ccccc4)ccc3=O)cc2)n1,-4,0,7,-9,4,nt,nt,nt,nt
O/N=C/c1cc(Br)ccc1OCc1ccccc1F,9.1*,0,-3,21*,-18,5,1,30*,17*
O=C(NNC(=S)NC(=O)c1ccccc1)c1cccnc1,-4,-1,-8,-1,10,nt,nt,nt,nt
CCOC(=O)[C@]12CCC=C1N(Cc1cccc3ccccc13)C(=O)[C@H](CC(=O)NCc1cccs1)C2,11*,0,-4,13,-10,nt,nt,20*,12*
Cc1ccc(NC(=O)COC(=O)/C=C/c2cccc(Cl)c2)cc1S(=O)(=O)N1CCOCC1,9.5*,0,1,29*,-18,5,2,26*,15*
COc1cccc(-n2c(-c3ccc4[nH]c(C)c(C)c4c3)n[nH]c2=S)c1,14*,0,1,29*,4,6,3,-1,6
Cc1cc(C)c(CN2CCN(C(=O)Cn3cnc4c(NCc5ccccc5)ncnc43)CC2)c(C)c1,16*,0,12,28*,-13,3,1,29*,14*
CCOC(=O)[C@]12CCCC=C1N(Cc1cccc3ccccc13)C(=O)[C@H](CC(=O)NCc1ccccc1)C2,8,0,12,18,-19,nt,nt,nt,nt
CC(C)C[C@H](NC(=O)c1nc[nH]c1C(=O)NC1CCN(C(=O)OC(C)(C)C)CC1)C(=O)OC(C)(C)C,9.4*,1,8,24*,-7,3,0,32*,16*
CC(C)C[C@H](NC(=O)c1nc[nH]c1C(=O)N1CCC(C)CC1)C(=O)OCc1ccccc1,-2,1,-17,-3,-3,nt,nt,nt,nt
O=C1CC2c3cc(-c4cc5ccccc5o4)ccc3CCN2C(=O)CN1Cc1ccccc1 (stereo not given),-4,-1,nt,-27,-18,nt,nt,nt,nt
O=S(=O)(c1ccccc1)N(CC(F)(F)F)c1ccc(C(O)(C(F)(F)F)C(F)(F)F)cc1,22*,0,3,49*,-7,0,1,37*,22*
CCC[C@H]1[C@@H](NC(=O)c2ccc(C)cc2)CC[C@@]23CCCN2C(=O)CCC[C@@H]13,-5,nt,nt,-9,2,nt,nt,nt,nt
SMILES,ADAM17 inh,proKLK7 act,CendR NRP1 mod,ADAM10 inh,sPLA2-III inh,ADAM10 confirm,ADAM17 ctr,ADAM10 counter,ADAM17 confirm
COc1cccc(-c2cc(C(=O)NC3CC3)c3ccccc3n2)c1,2,0,0,-4,5,nt,nt,nt,nt
S=c1nc(-c2sccc2OCc2ccc(Cl)cc2Cl)[nH][nH]1,11*,-1,4,20*,-5,9,4,10,13*
C=CC(=O)N1C/C(=C/c2ccc(F)cc2)C(=O)/C(=C\c2ccc(F)cc2)C1,11*,0,-26,20*,-13,3,0,21*,14*
Cc1ccc2c(CN3CCN(CCO)CC3)cc(=O)oc2c1C,-4,0,-4,-6,0,nt,nt,nt,nt
COC(=O)[C@@]12C[C@@H](CC(=O)NCCCCc3ccccc3)C(=O)N(Cc3ccc4c(c3)OCO4)C1=CCC(C)(C)C2,17*,1,-2,27*,-11,5,3,28*,15*
CCn1cc([N+](=O)[O-])c(C(=O)N2N=C(c3ccc4ccccc4c3)CC2c2ccccc2O)n1 (stereo not given),9.1*,-1,-8,24*,-39,8,2,33*,18*
Cc1ccccc1NC(=O)C1CCCN1S(=O)(=O)c1cccnc1 (stereo not given),-1,0,nt,4,5,nt,nt,nt,nt
CCOC(=O)Nc1ccc([N+](=O)[O-])cc1OC,-4,1,-6,-1,-4,nt,nt,nt,nt

# Screening data deposited in PubChem BioAssay by several laboratories.
